Inconclusive results are not listed. Where a call stands in place of a potency, no number is given. Values without a mark were called inactive. Activity calls are given as the source filed them. Calls come from the whole dose curve; as a rule, active = well fitted inhibition curve with a large enough effect; inconclusive = small, poorly fitted or top-dose-only effect; inactive = flat fitted curve, though single readings scatter.
Note: nearly all actives have a fitted effect of over 65% in size.

Chain of Phospholipid hydroperoxide glutathione peroxidase GPX4 (Homo sapiens) (P36969 whole entry, looked up): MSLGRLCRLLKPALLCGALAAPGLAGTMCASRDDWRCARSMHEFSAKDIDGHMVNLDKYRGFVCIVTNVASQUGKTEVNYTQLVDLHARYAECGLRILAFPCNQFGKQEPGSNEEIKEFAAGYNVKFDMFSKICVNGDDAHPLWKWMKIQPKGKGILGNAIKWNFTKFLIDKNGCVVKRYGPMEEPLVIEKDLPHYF

The target in one test is Glutathione peroxidase 1 (Homo sapiens) (UniProt P07203). The test can be described thus: Primary qHTS Assay for Inhibitors of Recombinant Selenoprotein Glutathione Peroxidase 1 (GPX1) (AID 1845191). The conditions noted are these: recombinant GPX1, GR-coupled NADPH fluorescence, 15 min; series mostly up to 48.8 µM; activity, negative = inhibition: at the top concentration. An outline of the steps: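 Recombinant GPX1 (10 nM final) was preincubated with compound for 30 min at room temperature, then reacted with 1 mM GSH, 0.5 mM CHP, 0.5 mM NADPH and 100 nM glutathione reductase; NADPH fluorescence (340/450 nm) was read at 0 and 15 min.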
Chain of Glutathione peroxidase 1 (Homo sapiens) (P07203 whole entry, looked up): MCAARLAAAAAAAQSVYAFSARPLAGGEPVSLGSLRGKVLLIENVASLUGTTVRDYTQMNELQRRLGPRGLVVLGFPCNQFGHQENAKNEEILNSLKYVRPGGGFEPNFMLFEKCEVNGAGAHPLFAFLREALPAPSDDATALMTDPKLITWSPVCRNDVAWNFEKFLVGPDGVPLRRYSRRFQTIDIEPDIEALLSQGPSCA
(qHTS replaces the single test concentration by a dilution series.)
On to `C[C@]12CCC(=O)C(O)=C1CC[C@@H]1[C@@H]2CC[C@]2(C)C(=O)CC[C@@H]12`, for which the “activity, negative = inhibition” value was 3.18% [at 98.3 µM].

As to `CC(C)CC(N(C)C)C1(c2ccc(Cl)cc2)CCC1` (stereo unspecified), the outcome was inactive.

As to `C#CCN(C)[C@H](C)Cc1ccccc1`, the Potency result was “inactive”.

Regarding `Clc1ccc(CCC(Cn2ccnc2)Sc2c(Cl)cccc2Cl)cc1` (stereo unspecified), the Potency entry was “inactive”.

For `Oc1cccc2cccnc12`, the Potency entry was “inactive”.

Take `C=C(C)[C@H]1Cc2c(ccc3c2O[C@@H]2COc4cc(OC)c(OC)cc4[C@@H]2C3=O)O1`: the Potency result was “inactive”.

In the case of `O=P1(NCCCl)OCCCN1CCCl` (stereo unspecified), the Potency entry was “inactive”.

In the case of `CN(C)CCN(C)CCc1ccc(Cl)c(Cl)c1`, the result was inactive.

In the case of `C=CCN1CC[C@]23c4c5ccc(O)c4O[C@H]2C(=O)CC[C@@]3(O)[C@H]1C5`, the result was inactive.

Regarding `CCC(COC(=O)c1cc(OC)c(OC)c(OC)c1)(c1ccccc1)N(C)C` (stereo unspecified), the “activity, negative = inhibition” value was -16.4%.

On to `COc1ccc(Cc2nccc3cc(OC)c(OC)cc23)cc1OC`, for which the Potency result was “inactive”.

`CN1CCN(C(=O)O[C@H]2c3nccnc3C(=O)N2c2ccc(Cl)cn2)CC1`: the outcome was inactive.

As for `O=[N+]([O-])c1cc([As](=O)(O)O)ccc1O`, the “activity, negative = inhibition” value is -18.5%.

`CNC(=O)c1ccc(N2C(=S)N(c3ccc(C#N)c(C(F)(F)F)c3)C(=O)C23CCC3)cc1F`: the Potency entry was “inactive”.

As to `CN(C)[C@@H]1C(=O)C(C(N)=O)=C(O)[C@@]2(O)C(=O)C3=C(O)c4c(O)cccc4[C@@](C)(O)[C@H]3C[C@@H]12`, the Potency entry is “inactive”.

With `Oc1cc(Cl)ccc1Oc1ccc(Cl)cc1Cl`, the “activity, negative = inhibition” value was -27.4%.

Take `Cn1cc(C2=C(c3cn(C4CCN(Cc5ccccn5)CC4)c4ccccc34)C(=O)NC2=O)c2ccccc21`: the Potency result is “inactive”.

For the compound `OCCOc1ccccc1`, the “activity, negative = inhibition” value is 3.54% [at 98.3 µM].

With `CC(C)(C)CC(C)(C)c1ccc(O)cc1`, the “activity, negative = inhibition” value is 3.8%.

In the case of `C=C1CC[C@@]2(O)[C@H]3Cc4ccc(O)c5c4[C@@]2(CCN3CC2CC2)[C@H]1O5`, the “activity, negative = inhibition” value was -8.44%.

As for `C[C@]12CC[C@H]3[C@@H](CCC4=CC(=O)CC[C@@H]43)[C@@H]1CC[C@@H]2OC(=O)CCc1ccccc1`, the “activity, negative = inhibition” value is -19.1%.

The next test deals with Phospholipid hydroperoxide glutathione peroxidase GPX4 (Homo sapiens) (UniProt P36969). The test is described as follows: Primary qHTS Assay for Inhibitors of Recombinant Selenoprotein Glutathione Peroxidase 4 (GPX4) (AID 1845192). The conditions noted are these: recombinant GPX4, GR-coupled NADPH fluorescence, 15 min; series mostly up to 50 µM; activity change, negative = inhibition: at the top concentration. An outline of the steps:
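GR-coupled readout: 100 nM GR, 1 mM GSH, 0.5 mM NADPH; NADPH fluorescence (ex 340/em 450 nm) read at t=0 and after 15 min RT. GPX4 200 nM, preincubated 30 min with compound; substrate 0.5 mM CHP.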
Take `COC1(CS(=O)c2ccccc2)CCN(CCc2c[nH]c3ccc(F)cc23)CC1` (stereo unspecified): the “activity change, negative = inhibition” value is -5.87%.

Regarding `c1ccc2c(c1)Nc1ccccc1S2`, the result was inactive.

On to `Oc1ccc(Cl)cc1Cc1ccccc1`, for which the “activity change, negative = inhibition” value was -1.94%.

On to `FC(F)(F)c1cccc(C2=CCN(CCc3ccc4ccccc4c3)CC2)c1`, for which the outcome was inactive.

Turning to `N[C@@H](Cc1ccc(N(CCCl)CCCl)cc1)C(=O)O`, the Potency entry was “inactive”.

For `CNC(=O)N1N=C(c2ccc(N)cc2)c2cc3c(cc2CC1C)OCO3` (stereo unspecified), the “activity change, negative = inhibition” value is 1.13%.

Regarding `CC(C)(C)NCC(O)c1cc(Cl)c(N)c(Cl)c1` (stereo unspecified), the “activity change, negative = inhibition” value is 0.928%.

`CC(=O)Nc1cc([As](=O)(O)O)ccc1O`: the outcome was inactive.

Consider `CC(C)NCC(O)c1ccccc1Cl` (stereo unspecified), for which the “activity change, negative = inhibition” value was -4.22%.

In the case of `C[C@]12CCC(=O)C(O)=C1CC[C@@H]1[C@@H]2CC[C@]2(C)C(=O)CC[C@@H]12`, the “activity change, negative = inhibition” value was -13.3% [at 100 µM].

For the compound `CC(C)CC(N(C)C)C1(c2ccc(Cl)cc2)CCC1` (stereo unspecified), the “activity change, negative = inhibition” value is -24.3%.

`Clc1ccc(CCC(Cn2ccnc2)Sc2c(Cl)cccc2Cl)cc1` (stereo unspecified): the Potency entry is “inactive”.

With `C=C(C)[C@H]1Cc2c(ccc3c2O[C@@H]2COc4cc(OC)c(OC)cc4[C@@H]2C3=O)O1`, the Potency entry is “inactive”.

For `O=P1(NCCCl)OCCCN1CCCl` (stereo unspecified), the Potency entry is “inactive”.

For the compound `CN(C)CCN(C)CCc1ccc(Cl)c(Cl)c1`, the outcome was inactive.

For `C=CCN1CC[C@]23c4c5ccc(O)c4O[C@H]2C(=O)CC[C@@]3(O)[C@H]1C5`, the result was inactive.

For `CCC(COC(=O)c1cc(OC)c(OC)c(OC)c1)(c1ccccc1)N(C)C` (stereo unspecified), the “activity change, negative = inhibition” value was -9.13%.

As for `CN1CCN(C(=O)O[C@H]2c3nccnc3C(=O)N2c2ccc(Cl)cn2)CC1`, the outcome was inactive.

For `O=[N+]([O-])c1cc([As](=O)(O)O)ccc1O`, the “activity change, negative = inhibition” value is -7.21%.

Turning to `CN(C)[C@@H]1C(=O)C(C(N)=O)=C(O)[C@@]2(O)C(=O)C3=C(O)c4c(O)cccc4[C@@](C)(O)[C@H]3C[C@@H]12`, the “activity change, negative = inhibition” value is -14.8%.

Consider `Oc1cc(Cl)ccc1Oc1ccc(Cl)cc1Cl`, for which the “activity change, negative = inhibition” value is -19.3%.

For `Cn1cc(C2=C(c3cn(C4CCN(Cc5ccccn5)CC4)c4ccccc34)C(=O)NC2=O)c2ccccc21`, the “activity change, negative = inhibition” value was -9.29%.

Take `OCCOc1ccccc1`: the “activity change, negative = inhibition” value is -2.48% [at 100 µM].

Consider `CC(C)(C)CC(C)(C)c1ccc(O)cc1`, for which the outcome was inactive.

As for `C=C1CC[C@@]2(O)[C@H]3Cc4ccc(O)c5c4[C@@]2(CCN3CC2CC2)[C@H]1O5`, the result was inactive.
